Where “and” joins values, the source holds several entries; their conditions need not be identical. Equal values may be shown once. The source holds several records for some structures; these can differ, active in one and inactive in another. Calls of active or inactive are those of the source. Entries that show only a call come without a potency. Unless noted, calls follow the shape of the dose curve; as a rule, active = well fitted curve in the direction sought with a large enough effect in the repeat runs; inconclusive = weak or mixed curves; inactive = no such curve, though single readings can be large; an effect the other way counts as inactive or inconclusive.
Legend:
[1] = qHTS assay to identify small molecule antagonists of the thyroid receptor (TR) signaling pathway - cell viability counter screen (AID 743064); also: nearly all actives have a fitted effect of over 50% in size; also: potency is read from the fitted curve at half-maximal effect
Outline: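 In-well cytotoxicity read by CellTiter-Fluor (30 min, 37 C) following 23.5 h exposure of GH3 cells bearing a TRE-luciferase sensor. Compounds were added alongside 1 nM (final) T3 to drive TR transactivation.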

[2] = qHTS assay to identify small molecule antagonists of the thyroid receptor (TR) signaling pathway (AID 743065); also: nearly all actives have a fitted effect of over 55% in size; also: potency is read from the fitted curve at half-maximal effect
Outline: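 GH3.TRE-Luc rat pituitary cells (two TREs driving luciferase) were dosed with compound, then stimulated with 1 nM T3 (final) for 23.5 h at 37 C. ONE-Glo luminescence was the read-out, with CellTiter-Fluor fluorescence as the cytotoxicity counter-screen.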

[3] = system: thyroid hormone receptor (rat, GH3 cells); assay: qHTS assay to identify small molecule agonists of the thyroid receptor (TR) signaling pathway (AID 743066; calls by dose curve)
[4] = qHTS assay to identify small molecule antagonists of the estrogen receptor alpha (ER-alpha) signaling pathway - cell viability counter screen (AID 743074; calls by dose curve;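 also: HEK293 cells carrying ER-alpha-UAS-bla reporter stimulated with 17beta-estradiol; nearly all actives have a fitted effect of over 45% in size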; also: potency is read from the fitted curve at half-maximal effect)
[5] = qHTS assay to identify small molecule antagonists of the estrogen receptor alpha (ER-alpha) signaling pathway using the BG1 cell line - cell viability counter screen (AID 743081);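 also: compound given together with 17beta-estradiol as the ER stimulus; nearly all actives have a fitted effect of over 45% in size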; also: potency is read from the fitted curve at half-maximal effect
Aromatase (Homo sapiens) = Aromatase (Homo sapiens) (UniProt P11511); assay: qHTS assay to identify aromatase inhibitors (AID 743083); also: nearly all actives have a fitted effect of over 55% in size; also: potency is read from the fitted curve at half-maximal effect
[6] = qHTS assay to identify aromatase inhibitors - cell viability counter screen (AID 743084);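 also: cells stimulated with testosterone during compound exposure; nearly all actives have a fitted effect of over 55% in size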; also: potency is read from the fitted curve at half-maximal effect
[7] = qHTS assay to identify small molecule that activate the aryl hydrocarbon receptor (AhR) signaling pathway - cell viability counter screen (AID 743086); also: nearly all actives have a fitted effect of over 45% in size; also: potency is read from the fitted curve at half-maximal effect
Outline: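 HepG2-AhR-luc (HG2L7.5c1) cells, 4000/well, treated 24 h at 37 C with compound; viability measured as CellTiter-Fluor fluorescence after 30 min in the same wells as the luciferase read.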

[8] = biological target: Peroxisome proliferator-activated receptor gamma (Homo sapiens) (UniProt P37231); assay: qHTS assay to identify small molecule agonists of the peroxisome proliferator-activated receptor gamma (PPARg) signaling pathway (AID 743094; active = well fitted activation curve with a large enough effect in the signal ratio in the repeat runs, not every such curve was filed as active; inconclusive = weak or mixed curves, or effect the other way; inactive = no such curve, though single readings can be large or run the other way; the % refers to the signal ratio)
Outline: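 GeneBLAzer PPARg UAS-bla HEK293H cells carrying a stably integrated beta-lactamase reporter were pre-incubated 5 h at 37C, then exposed to compounds in DMSO for 17 h at 37C; LiveBLAzer B/G FRET substrate was added for 1 h at room temperature and fluorescence read.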

[9] = qHTS assay to identify small molecule antagonists of the peroxisome proliferator-activated receptor gamma (PPARg) signaling pathway - cell viability counter screen (AID 743194); details: Potency: co-treated with 50 nM rosiglitazone; also: nearly all actives have a fitted effect of over 55% in size; also: potency is read from the fitted curve at half-maximal effect
Outline: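 Cytotoxicity counter screen in PPARg-bla HEK293H cells, same wells as reporter assay. Compounds plus 50 nM rosiglitazone (final) for 17 h at 37 C, then viability read by CellTiter-Glo luminescence.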

[10] = qHTS assay for small molecule activators of the heat shock response signaling pathway - cell viability counter screen (AID 743209); also: nearly all actives have a fitted effect of over 50% in size; also: potency is read from the fitted curve at half-maximal effect
Outline: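 CellSensor HSE-bla HeLa cells, plated overnight at 37 C/5% CO2, were exposed to compounds in DMSO for 5 h at 37 C. Viability was then read in the same wells by CellTiter-Glo luminescence after 30 min at room temperature.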

[11] = qHTS assay for small molecule activators of the heat shock response signaling pathway (AID 743210; active = well fitted activation curve with a large enough effect in the signal ratio in the repeat runs, with a control signal flat, not every such curve was filed as active; inconclusive = weak or mixed curves; the % refers to the signal ratio; also: series mostly up to about 63 µM)
Outline: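 HSE-bla HeLa cells (beta-lactamase reporter under heat shock response elements), plated overnight, then exposed to compounds 5 h at 37 C; LiveBLAzer B/G FRET substrate added, 2.5 h at room temperature, fluorescence intensity read.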

[12] = biological target: Aryl hydrocarbon receptor (Homo sapiens) (UniProt P35869); assay: qHTS assay to identify small molecule that activate the aryl hydrocarbon receptor (AhR) signaling pathway (AID 743085); also: nearly all actives have a fitted effect of over 15% in size; also: potency is read from the fitted curve at half-maximal effect;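 as to activation: HG2L7.5c1 human HepG2 liver cells with stably integrated DRE-driven firefly reporter; series mostly up to about 70 µM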
Outline: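 Luminescence (ONE-Glo) from a dioxin-responsive-element luciferase reporter in HG2L7.5c1 HepG2 cells after 24 hr compound exposure at 37C; viability measured by CellTiter-Fluor fluorescence beforehand.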

[13] = qHTS assay for small molecule agonists of the antioxidant response element (ARE) signaling pathway - cell viability counter screen (AID 743203; calls by dose curve; also: nearly all actives have a fitted effect of over 55% in size; also: potency is read from the fitted curve at half-maximal effect)
Outline: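 CellSensor ARE-bla HepG2 cells, 2,000 per well, rested 5 hrs at 37C/5% CO2, then exposed to compound in DMSO for 16 hrs; viability read as CellTiter-Glo luminescence after 30 min at room temperature, in the reporter wells.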

[14] = biological target: Peroxisome proliferator-activated receptor gamma (Homo sapiens) (UniProt P37231); assay: qHTS assay to identify small molecule antagonists of the peroxisome proliferator-activated receptor gamma (PPARg) signaling pathway (AID 743191; calls by dose curve; also: series mostly up to about 63 µM; nearly all actives have a fitted effect of over 30% in size)
Outline: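 GeneBLAzer PPARg UAS-bla HEK293H cells, 5 h post-plating, exposed to compounds 17 h at 37C. LiveBLAzer B/G FRET substrate added for 1 h at room temperature; beta-lactamase reporter read by fluorescence intensity.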

[15] = qHTS assay for small molecule agonists of the antioxidant response element (ARE) signaling pathway (AID 743202; active = well fitted activation curve with a large enough effect in the signal ratio in the repeat runs, not every such curve was filed as active; inconclusive = weak or mixed curves, or effect the other way; inactive = no such curve, though single readings can be large or run the other way; the % refers to the signal ratio)
Outline: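 ARE-bla HepG2 cells (beta-lactamase reporter under the antioxidant response element), plated 5 hours, then exposed to compounds 16 hours at 37 C. LiveBLAzer B/G FRET substrate added for 2 hours at room temperature; fluorescence intensity read.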

[16] = biological target: Estrogen receptor (Homo sapiens) (UniProt P03372); assay: qHTS assay to identify small molecule antagonists of the estrogen receptor alpha (ER-alpha) signaling pathway (AID 743069; active = well fitted curve in the direction sought with a large enough effect in the signal ratio in the repeat runs, not every such curve was filed as active; inconclusive = weak or mixed curves, or effect the other way; inactive = no such curve, though single readings can be large or run the other way; the % refers to the signal ratio; also: potency is read from the fitted curve at half-maximal effect)
Outline: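 HEK293 ER-alpha-UAS-bla GripTite cells, held overnight in 2% charcoal-stripped FBS, 5,000 cells/well, preincubated 4 h, then compound plus 17beta-estradiol for 18 h at 37C. Beta-lactamase read by LiveBLAzer B/G FRET substrate, 2 h at room temperature.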

[17] = biological target: Estrogen receptor (Homo sapiens) (UniProt P03372); assay: qHTS assay to identify small molecule agonists of the estrogen receptor alpha (ER-alpha) signaling pathway (AID 743075; calls by dose curve)
[18] = biological target: Estrogen receptor (Homo sapiens) (UniProt P03372); assay: qHTS assay to identify small molecule agonists of the estrogen receptor alpha (ER-alpha) signaling pathway using the BG1 cell line (AID 743079); also: nearly all actives have a fitted effect of over 20% in size
[19] = qHTS assay to identify small molecule antagonists of the estrogen receptor alpha (ER-alpha) signaling pathway using the BG1 cell line (AID 743080; calls by dose curve;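 also: BG1 cells stimulated with 17beta-estradiol alongside compound; nearly all actives have a fitted effect of over 25% in size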; also: potency is read from the fitted curve at half-maximal effect)
Outline: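 BG1Luc4E2, endogenous ER-alpha, 4xERE-luc; 5 d charcoal-stripped FBS, phenol red free; 24 h plating; cpd + 17beta-estradiol 21.5 h, 37 C/5% CO2; CellTiter-Fluor viability 30 min, then ONE-Glo luciferase 30 min RT.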

Sequence of Aryl hydrocarbon receptor (Homo sapiens) (P35869 whole entry, looked up): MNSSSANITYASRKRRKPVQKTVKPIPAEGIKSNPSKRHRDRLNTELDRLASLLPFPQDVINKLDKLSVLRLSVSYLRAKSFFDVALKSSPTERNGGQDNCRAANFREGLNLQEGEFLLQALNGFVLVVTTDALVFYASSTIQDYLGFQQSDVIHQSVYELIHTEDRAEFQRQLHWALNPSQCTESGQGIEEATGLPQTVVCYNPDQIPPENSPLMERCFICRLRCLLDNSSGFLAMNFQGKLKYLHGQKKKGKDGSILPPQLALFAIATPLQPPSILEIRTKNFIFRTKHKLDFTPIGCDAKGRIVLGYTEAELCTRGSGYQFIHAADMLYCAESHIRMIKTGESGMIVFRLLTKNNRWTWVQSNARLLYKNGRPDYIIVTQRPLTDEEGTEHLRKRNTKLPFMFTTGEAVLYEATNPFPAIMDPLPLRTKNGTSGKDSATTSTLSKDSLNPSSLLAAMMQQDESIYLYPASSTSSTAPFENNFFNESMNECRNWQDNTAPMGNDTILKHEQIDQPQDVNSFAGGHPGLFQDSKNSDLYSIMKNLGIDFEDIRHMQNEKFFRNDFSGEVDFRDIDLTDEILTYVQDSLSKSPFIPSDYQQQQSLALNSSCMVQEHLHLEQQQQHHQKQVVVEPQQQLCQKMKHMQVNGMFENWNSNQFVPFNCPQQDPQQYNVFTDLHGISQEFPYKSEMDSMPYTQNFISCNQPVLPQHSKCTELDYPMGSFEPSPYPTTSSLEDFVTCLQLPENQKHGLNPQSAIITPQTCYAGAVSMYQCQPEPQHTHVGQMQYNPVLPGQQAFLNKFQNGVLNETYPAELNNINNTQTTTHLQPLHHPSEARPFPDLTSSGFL
Sequence of Peroxisome proliferator-activated receptor gamma (Homo sapiens) (P37231 whole entry, looked up): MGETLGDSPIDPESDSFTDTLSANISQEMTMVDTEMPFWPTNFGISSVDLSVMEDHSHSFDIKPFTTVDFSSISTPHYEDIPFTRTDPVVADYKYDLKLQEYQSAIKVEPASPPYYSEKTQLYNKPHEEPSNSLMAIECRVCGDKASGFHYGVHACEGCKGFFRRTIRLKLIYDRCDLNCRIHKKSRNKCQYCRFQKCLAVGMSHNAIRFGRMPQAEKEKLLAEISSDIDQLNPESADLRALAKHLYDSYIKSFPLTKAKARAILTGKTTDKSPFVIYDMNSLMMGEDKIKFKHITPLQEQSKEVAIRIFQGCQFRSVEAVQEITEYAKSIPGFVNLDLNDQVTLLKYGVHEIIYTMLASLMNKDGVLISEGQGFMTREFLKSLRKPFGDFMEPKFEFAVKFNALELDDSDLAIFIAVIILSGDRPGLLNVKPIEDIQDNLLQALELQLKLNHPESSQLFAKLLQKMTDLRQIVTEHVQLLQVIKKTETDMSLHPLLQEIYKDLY
Sequence of Aromatase (Homo sapiens) (P11511 whole entry, looked up): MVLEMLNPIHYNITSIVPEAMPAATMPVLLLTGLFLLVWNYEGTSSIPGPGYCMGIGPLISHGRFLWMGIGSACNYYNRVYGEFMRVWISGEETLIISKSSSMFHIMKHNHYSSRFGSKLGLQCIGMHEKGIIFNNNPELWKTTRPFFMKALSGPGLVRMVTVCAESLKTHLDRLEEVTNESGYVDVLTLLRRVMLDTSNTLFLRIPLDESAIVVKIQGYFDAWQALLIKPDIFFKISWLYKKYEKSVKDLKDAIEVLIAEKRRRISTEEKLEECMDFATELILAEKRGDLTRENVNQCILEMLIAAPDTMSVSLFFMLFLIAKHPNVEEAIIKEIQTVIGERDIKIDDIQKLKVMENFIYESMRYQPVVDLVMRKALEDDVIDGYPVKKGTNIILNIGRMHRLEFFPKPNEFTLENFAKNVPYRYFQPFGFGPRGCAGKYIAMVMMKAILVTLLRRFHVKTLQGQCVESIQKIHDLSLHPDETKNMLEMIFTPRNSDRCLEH
Sequence of Estrogen receptor (Homo sapiens) (P03372 whole entry, looked up): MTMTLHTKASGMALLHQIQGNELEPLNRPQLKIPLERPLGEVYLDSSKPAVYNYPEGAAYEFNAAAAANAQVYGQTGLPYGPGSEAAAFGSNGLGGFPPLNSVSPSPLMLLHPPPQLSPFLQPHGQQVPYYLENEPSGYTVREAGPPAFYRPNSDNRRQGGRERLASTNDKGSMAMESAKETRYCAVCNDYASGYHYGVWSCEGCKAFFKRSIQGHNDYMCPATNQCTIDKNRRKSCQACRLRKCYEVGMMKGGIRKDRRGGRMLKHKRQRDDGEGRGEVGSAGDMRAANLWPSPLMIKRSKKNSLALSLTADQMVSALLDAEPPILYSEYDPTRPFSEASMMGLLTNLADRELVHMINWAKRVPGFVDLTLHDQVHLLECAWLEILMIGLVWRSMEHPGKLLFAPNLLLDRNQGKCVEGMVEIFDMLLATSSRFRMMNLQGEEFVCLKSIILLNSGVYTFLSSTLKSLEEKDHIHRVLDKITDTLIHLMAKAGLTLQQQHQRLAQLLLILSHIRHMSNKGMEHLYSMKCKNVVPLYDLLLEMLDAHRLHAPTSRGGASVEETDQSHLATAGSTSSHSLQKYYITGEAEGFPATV

SMILES | Potency [1] | Potency [2] | Potency [3] | Potency [4] | Potency [5] | Potency (Aromatase (Homo sapiens)) | Potency [6] | Potency [7] | Potency [8] | Potency [9] | Potency [10] | Potency [11] | Potency [12] | Potency [13] | Potency [14] | Potency [15] | Potency [16] | Potency [17] | Potency [18] | Potency [19]
CCCN(CCOc1c(Cl)cc(Cl)cc1Cl)C(=O)n1ccnc1 | 62.4 µM (active) | 27.9 µM (active) and 61.1 µM (active) | inactive | inactive | inactive | 1.57 µM (active) and 969 nM (active) | inactive | inactive | inactive | inactive | inactive | inactive |  |  |  |  |  |  |  | 
[Cl-].[Cl-].[Hg+2] | 1.33 µM (active) and 1.36 µM (active) and 243 nM (active) | 841 nM (active) and 1.21 µM (active) and 193 nM (active) |  | 24.4 µM (active) | 54.2 µM (active) and inactive | 13.3 µM (active) and 1.36 µM (active) and 15.4 µM (active) | 10.6 µM (active) and 1.08 µM (active) and 12.2 µM (active) | 6.08 µM (active) and 54.5 µM (active) |  | 21.8 µM (active) and 21.9 µM (active) | 3.87 µM (active) and 30.9 µM (active) |  | inactive | 19.2 µM (active) and 12.2 µM (active) |  |  |  |  |  | 
CC(C)CCCCCCCOC(=O)c1ccccc1C(=O)OCCCCCCCC(C)C | inactive | inactive |  | inactive | inactive | inactive | inactive | inactive | inactive |  | inactive | inactive | inactive | inactive | inactive |  |  |  |  | 
O=C(O)CCCOc1ccc(Cl)cc1Cl | inactive | inactive | inactive | inactive | inactive | inactive |  | inactive |  | inactive | inactive | inactive |  | inactive and 27.8 µM (active) |  | inactive |  |  |  | 
COC1=CC(=O)O[C@@H](/C=C/c2ccc3c(c2)OCO3)C1 | inactive | 58.5 nM (active) | inactive |  | inactive | inactive | inactive | inactive | inactive | inactive | inactive | inactive | 0.414 µM (active) | inactive | inactive |  |  |  |  | 
O=C1c2ccccc2C(=O)N1SC(Cl)(Cl)Cl | 4.27 µM (active) and 2.17 µM (active) | 2.4 µM (active) and 1.54 µM (active) |  | 21.6 µM (active) and inactive |  | 3.02 µM (active) and 4.86 µM (active) | 1.22 µM (active) | inactive | inactive | 2.19 µM (active) |  |  | inactive | 60.3 µM (active) and 13.7 µM (active) |  |  | 24.5 µM [inconclusive] (active) | inactive |  | 
c1ccc2c(c1)-c1cccc3cccc-2c13 | inactive | inactive | inactive | inactive | inactive | inactive | inactive | inactive |  | inactive | inactive | inactive |  | inactive |  | inactive |  |  |  | 
CNC(=O)Oc1cccc(N=CN(C)C)c1 | inactive |  | inactive | inactive | inactive | inactive | inactive | inactive | inactive | inactive | inactive |  |  | inactive |  |  |  | inactive | inactive | 
C=CCc1ccc(OC(=O)Cc2ccccc2)c(OC)c1 | inactive | inactive | inactive | inactive | inactive | inactive | inactive | inactive | inactive | inactive | inactive | inactive |  | inactive |  | inactive |  |  |  | 
COc1ccccc1N1CCNCC1 | inactive | inactive | inactive | inactive | inactive | inactive | inactive | inactive | inactive | inactive | inactive | inactive |  | inactive | inactive | inactive |  |  |  | 
CCC1(CCC(C)C)C(=O)NC(=O)NC1=O | inactive | inactive | inactive |  |  | inactive | inactive | inactive | inactive | inactive | inactive | inactive | inactive | inactive | inactive | inactive |  |  |  | 
CCCCC(CC)COC(=O)c1c(Br)c(Br)c(Br)c(Br)c1C(=O)OCC(CC)CCCC (configuration not stated) | inactive | inactive | inactive |  | inactive | inactive | inactive | inactive | inactive | inactive | inactive | inactive | inactive | inactive | inactive | inactive |  | inactive | inactive | inactive
CC(C)(C)OOC(C)(C)CCC(C)(C)OOC(C)(C)C | inactive | inactive | inactive | inactive | inactive |  |  | inactive |  | inactive | inactive | inactive |  | inactive |  | inactive |  |  |  | 
CCCCNC(=O)OCC#CI | 6.82 µM (active) and 4.33 µM (active) | 9.64 µM (active) and 4.86 µM (active) | inactive |  | inactive | 4.83 µM (active) and 13.7 µM (active) | 6.08 µM (active) and 17.2 µM (active) | inactive |  |  | inactive |  | inactive | 21.7 µM (active) |  |  |  | inactive |  | 60.8 µM (active) and 68.6 µM (active)
CC(C)[C@@H](C(=O)O[C@@H](C#N)c1cccc(Oc2ccccc2)c1)c1ccc(Cl)cc1 | inactive |  | inactive |  | inactive | inactive | inactive | inactive | inactive | inactive | inactive |  | inactive | inactive |  | inactive |  |  |  | 
CCCCCCCCn1sccc1=O | 6.13 µM (active) and 5.09 µM (active) | 4.87 µM (active) and 3.6 µM (active) |  | 55.1 µM (active) and 51.3 µM (active) | inactive | 10.9 µM (active) and 32.1 µM (active) | 12.2 µM (active) and 40.4 µM (active) | inactive | inactive | 34.7 µM (active) and 28.9 µM (active) | inactive |  | inactive | 21.7 µM (active) and 25.5 µM (active) |  |  |  |  |  | inactive
C[N+](C)(C)CCOC(=O)C(O)(c1ccccc1)c1ccccc1 | inactive | inactive | inactive | inactive | inactive | inactive | inactive | inactive |  | inactive | inactive | inactive | inactive | inactive |  |  |  |  |  | 
